# From PubChem
# PLK1 PBD inh: blocks phosphopeptide binding to human PLK1 polo-box domain | P53350 | Plk1 PBD binding of FITC phosphopeptide, fluorescence polarization | 360,000 tested, 2.8% active | Potency, µM, for the others: max response, negative = inhibition, actives largely listed as inhibitors; also: potency is read from the fitted curve at half-maximal effect; series mostly up to about 57 µM; % is scaled to controls: 0 for no effect and ±100 for the full control effect; nearly all actives have a fitted effect of over 65% in size
# TSHR antagonist: human thyrotropin receptor antagonism. P16473. TSHR-expressing cells, TSH-stimulated cAMP HTRF, 2 h; active compounds read low. activity change, negative = inhibition, % at 11.5 µM. 330,000 tested, 0.2% active;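 active = activity change below a set negative limit, meaning inhibition stronger than a set level, cut at about -70% in these data; inconclusive = activity change between two set negative limits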; also: % is scaled to controls: 0 for no effect and ±100 for the full control effect
#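 Cell-based HTRF cAMP assay; TSHR cells + compound, TSH EC80 (4nM final), 2 h, 37 deg C. Lysis with anti-cAMP cryptate and cAMP-d2, 30 min RT, read 665/620 nm.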
# uPA generation: cell surface uPA generation inhibition; AID 540303; Potency, µM (highest dose often 38.3 µM), inactives show at the top dose activity change, negative = inhibition, most hits filed as inhibitors; cell surface uPA generation assay, qHTS; 330,000 tested, 0.31% active; active = well fitted inhibition curve with a large enough effect; inconclusive = small, poorly fitted or top-dose-only effect; inactive = no such curve, though single readings can be large or run the other way; tested in mouse RAW 264.7 cells; also: potency is read from the fitted curve at half-maximal effect; % is scaled to controls: 0 for no effect and ±100 for the full control effect; nearly all actives have a fitted effect of over 55% in size
# PTAP TSG101 blk: blocks PTAP/TSG101 interaction to inhibit HIV-1 budding | Q99816 | Fluorescence polarization, FITC-PTAP peptide / Tsg101 binding | Potency, µM (doses to about 115 µM), inactives show at the highest dose activity change, negative = inhibition, usual class: inhibitors | 340,000 tested, under 10 active | AID 493005; active = well fitted inhibition curve with a large enough effect in the main read-out, with a control signal flat, not every such curve was filed as active; inconclusive = small, poorly fitted or top-dose-only effect, or effect the other way, or a change in a side signal; inactive = no such curve, though single readings can be large or run the other way; also: potency is read from the fitted curve at half-maximal effect; % of control where 0% means no effect
#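 Fluorescence polarization binding of Tsg101 binding domain (10 uM final) to FITC-labeled PTAP peptide (50 nM final) in HEPES pH 7.5 buffer with NaCl, Tween 20, EDTA, TCEP. Compounds added before peptide; binding 20 min at RT.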
# VDR inhibitor: vitamin D3 receptor (human) inhibition. VDR-SRC2-3 peptide fluorescence polarization, 2 h. P11473. Potency, µM, for inactives: max response, negative = inhibition, most hits filed as inhibitors. 400,000 tested, 0.93% active. AID 504847; also: potency is read from the fitted curve at half-maximal effect; % is scaled to controls: 0 for no effect and ±100 for the full control effect
# Target sequence (P11473 whole entry, looked up): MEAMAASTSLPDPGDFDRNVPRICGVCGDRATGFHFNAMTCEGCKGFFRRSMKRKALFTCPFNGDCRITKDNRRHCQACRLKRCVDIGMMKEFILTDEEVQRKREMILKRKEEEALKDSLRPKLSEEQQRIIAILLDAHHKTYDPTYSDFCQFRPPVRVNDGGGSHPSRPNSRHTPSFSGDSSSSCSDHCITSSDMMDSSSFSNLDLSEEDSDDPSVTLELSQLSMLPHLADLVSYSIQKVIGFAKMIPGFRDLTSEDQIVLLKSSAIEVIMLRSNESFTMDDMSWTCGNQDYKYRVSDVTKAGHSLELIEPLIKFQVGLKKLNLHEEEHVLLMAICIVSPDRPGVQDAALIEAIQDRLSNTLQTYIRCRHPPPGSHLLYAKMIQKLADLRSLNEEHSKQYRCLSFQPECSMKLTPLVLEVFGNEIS
#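 VDR–SRC2-3 interaction, FP format. Cmpds 23 nl via pintool, brief spin, 2 h ambient incubation.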
# Numbers without * were called inactive; ? = inconclusive; / = no result given. Sampled rows, rich in hits. Any-hit rate of the full collection: about 3.1%. Unless noted, calls follow the shape of the dose curve; as a rule, active = well fitted curve in the direction sought with a large enough effect; inconclusive = small, poorly fitted or top-dose-only effect, or another doubt; inactive = no such curve, though single readings can be large; an effect the other way counts as inactive or inconclusive.
SMILES,PLK1 PBD inh,TSHR antagonist,uPA generation,PTAP TSG101 blk,VDR inhibitor
O=C(O)c1ccc(N/N=C/c2cc3cc4c(cc3nc2Cl)OCCO4)cc1,-16%,-21,0.89µM*,0%,11%
COc1ccc(NC(=S)NC(NC(=O)/C=C/c2ccccc2)C(Cl)(Cl)Cl)cc1 (stereo not drawn),-14%,-3,-3%,-4%,9%
CCOC(=O)/C(=C\c1ccccc1)C(=O)CCN1CCOCC1,6.7µM*,/,-1%,-3%,?
O=C(NC(=S)NCCc1ccc(Cl)cc1)c1ccco1,30µM*,-14,-1%,-6%,?
COCCN(CCOC)C(=O)c1cc2c(=O)n3ccccc3nc2n1C,/,/,/,/,-6%
Cn1c(=O)[nH]c(=O)c2c1nc([N+](=O)[O-])n2Cc1ccccc1,2.4µM*,-29,-18%,-2%,?
CCn1c2ccccc2c2cc(NC(=O)c3ccc(Br)o3)ccc21,?,7,-3%,-2%,50µM*
O=C1c2ccccc2C(=O)N1Nc1ccccc1,-17%,18,13%,0%,-9%
O=C(COC(=O)/C=C/c1ccc(Cl)cc1)NCCN1C(=O)CSC1=O,17µM*,-4,-11%,-2%,-23%
O=C(NCCNCCO)C1(C(F)(F)F)CC(CCc2ccccc2)CCCO1 (stereo not drawn),/,/,/,/,-1%
CCC(C(=O)Nc1ccc(C)c(Cl)c1)n1c(=O)c(-c2ccccc2NC(C)=O)nc2ccccc21 (stereo not drawn),/,/,/,/,5%
C#CCOC(=O)Nc1cccn(Cc2c(Cl)cccc2Cl)c1=O,-5%,6,-9%,-1%,-9%
Cc1ccc(S(=O)(=O)NNC(=O)C(=O)NNS(=O)(=O)c2ccc(C)cc2)cc1,-4%,-14,9%,-3%,-10%
CCCCCCN1CCN(C2CN(Cc3cn(CCCC(=O)OC)nn3)S(=O)(=O)C2)CC1 (stereo not drawn),-9%,/,/,/,/
CCCCn1cc(S(=O)(=O)c2cc(C)ccc2C)c(=O)c2cc(F)c(N3CCC(C)CC3)cc21,/,/,/,/,5%
O=C(Cn1sc2ccccc2c1=O)Nc1ccc(F)cc1,3µM*,/,/,/,/
COc1cccc2c1nc(C)c1cc(C)oc12,-4%,3,-8%,-3%,7%
CC(=O)c1cc(-c2ccc(F)cc2)n(CCC(=O)NCc2ccc(C)cc2)c1C,/,/,/,/,6%
CCc1ccc(CNC(=O)c2nn(-c3ccc(C)cc3)c(=O)c3c2c2ccccc2n3C)cc1,/,/,/,/,3%
Cc1ccc(NC(=O)c2ccc(C)cc2)cc1,0%,-8,2.8µM*,3%,10%
Cc1ccc(N=Nc2c(C)[nH]n(-c3ccccc3)c2=O)c(C)c1,8.4µM*,-21,2%,1%,?
CC(=O)NC(CC(=O)NCCN1C(=O)S/C(=C\c2ccccc2)C1=O)c1ccccc1 (stereo not drawn),-8%,-3,-9%,-6%,4%
O=C(NCCC(=O)N(CCc1ccccc1)Cc1ccccc1)c1ccc(Br)cc1,-10%,-4,-2%,-4%,-12%
Cc1nn(C)cc1C(=O)Nc1cc(Oc2ccc(Cl)cc2)cc([N+](=O)[O-])c1,27µM*,-25,/,-1%,-16%
CCN(C(=O)COC(=O)CNS(=O)(=O)c1ccc(C)cc1)C1CCS(=O)(=O)C1 (stereo not drawn),-6%,/,/,/,/
SMILES,PLK1 PBD inh,TSHR antagonist,uPA generation,PTAP TSG101 blk,VDR inhibitor
Cc1onc(-c2ccccc2Cl)c1C(=O)N1CCN(c2cccc(Cl)c2)CC1,-5%,0,2.2µM*,2%,-18%
CC1=C(C)C(=O)N(c2ccccn2)C1=O,-3%,3,-9%,-2%,-4%
C/C(Cc1ccccc1)=N\NC(=O)CNC(=O)c1ccc(Br)cc1,27µM*,8,-6%,-14%,-12%
O=[N+]([O-])c1cccc(-c2ccc3nnc(SCc4ccccn4)n3n2)c1,24µM*,3,1%,-3%,?
Cc1cccc(N2CC(c3nc4ccc(C)cc4[nH]3)CC2=O)c1 (stereo not drawn),/,/,/,/,7%
O=C(c1cc2ccccc2o1)c1cccs1,24µM*,-4,-5%,-5%,-9%
O=C(NCc1cccc(Cl)c1)c1ccc2nc(N3CCOCC3)sc2c1,27µM*,-1,2%,1%,-24%
CCc1ccc2[nH]c(=O)c(CN(Cc3cccs3)Cc3nnnn3Cc3ccccc3)cc2c1,/,/,/,/,-10%
COc1ccc(-n2nc(N)c(C(N)=O)n2)cc1,19µM*,0,-2%,3%,-20%
N#Cc1c(/N=C/c2ccc(-c3ccccc3C(=O)O)o2)sc2c1CCCC2,38µM*,4,-9%,1%,-14%
COc1ccc(-c2noc(N3CCN(c4cccc(Cl)c4)CC3)n2)cc1OC,/,/,/,/,8%
OCCNc1nc(Cl)nc(NCc2ccco2)n1,-4%,-9,1%,0%,-16%
Cc1cccc(N2CCN(C(=S)c3ccc([N+](=O)[O-])cc3)CC2)c1,4.7µM*,-14,-8%,-4%,?
CCC1=NN(C(=O)c2ccccc2O)C(O)(c2ccccc2)C1 (stereo not drawn),-14%,-15,11µM*,-1%,-2%
Cc1cc(/C=N/NC(N)=S)c(C)n1-c1ccc(Cl)cc1,30µM*,-8,-25%,-5%,-28%
Cc1cc2ncc(-c3ccc(Cl)cc3)c(N)n2n1,1%,0,3.5µM*,0%,-29%
CC(C)(C)NC(=S)Nc1ccc(Br)cc1,0%,9,-1%,-2%,22%
COc1ccc(CNC(=O)C2CCC(CNC(=O)[C@@H]3Cc4ccccc4CN3)CC2)cc1 (stereo partly drawn),-15%,12,22%,-6%,-2%
CCOc1ccc(-c2nn[nH]n2)cc1,27µM*,-5,-1%,-6%,?
Cc1ccc(N2CCN(C(=S)c3ccc(N(C)C)cc3)CC2)cc1,17µM*,-14,2%,-1%,?
CC1CCN(C(=O)Cn2cc(SCC(=O)Nc3ccccc3C(F)(F)F)c3ccccc32)CC1,/,/,/,/,9%
O=C(c1cc(Br)ccc1Cl)N1CCN(c2ncccn2)CC1,30µM*,3,-6%,-2%,?
CCOc1ccc(-n2nc3ccc(N)cc3n2)cc1,-2%,8,10µM*,-5%,-23%
CC(=O)N1c2ccc(S(=O)(=O)NCCC(=O)Nc3ccc(Cl)cc3)cc2CC1C (stereo not drawn),1%,/,/,/,/
CC(C)n1cnnc1SCC(=O)Nc1ccc(Br)cc1F,1%,-6,4%,-9%,14%
SMILES,PLK1 PBD inh,TSHR antagonist,uPA generation,PTAP TSG101 blk,VDR inhibitor
COc1ccccc1Cc1c(-c2ccco2)nc2ccc(C)cn12,-18%,/,/,/,/
C=CC#CC1(O)CC(C)[N+](C)(C)CC1C (stereo not drawn),21µM*,7,/,0%,-24%
Cc1noc(NS(=O)(=O)c2ccc(N/C=C\C(=O)c3cccc4ccccc34)cc2)c1C,24µM*,5,3%,-12%,?
Cc1ccc(NC(=O)CCCc2ccccc2)c([N+](=O)[O-])c1,-4%,-8,-10%,-4%,-12%
CC1CCN(C(=O)c2ccc3c(c2)N(Cc2ccccc2)C(=O)c2ccccc2S3(=O)=O)CC1,/,/,/,/,-21%
CCOC(=O)CCC(NC(=O)CCC(=O)NC(CCC(=O)OCC)C(=O)OCC)C(=O)OCC (stereo not drawn),-23%,4,4%,-9%,-2%
Cc1csc(Nc2cccc3ccccc23)n1,-18%,-8,0%,-4%,-17%
